# Records with an inconclusive call do not appear. Calls of active or inactive are those of the source. Rule for the calls: active = hit-call score of the fitted dose curve at least 0.9, where 1 is the maximum; inconclusive = response in the unintended direction; inactive = score below 0.9.
# Molecular target: human Caspase 5 (CASP5), CASP5 (gene 838) (UniProt P51878)
# Assay: NVS_ENZ_hCASP5: NovaScreen (NVS) Enzymatic Assay for human Caspase 5 (CASP5) (AID 2283137)
# Summary of the method: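 Fluorescent substrate readout of CASP5 activity (loss-of-signal), measured 2 h post-dose. Protein expressed in E. coli. Primary screen duplicate at 25 uM; actives meeting threshold (e.g., 30% inhibition) rerun singleton, max 50 uM.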
# Chain of human Caspase 5 (CASP5), CASP5 (gene 838) (P51878 whole entry, looked up): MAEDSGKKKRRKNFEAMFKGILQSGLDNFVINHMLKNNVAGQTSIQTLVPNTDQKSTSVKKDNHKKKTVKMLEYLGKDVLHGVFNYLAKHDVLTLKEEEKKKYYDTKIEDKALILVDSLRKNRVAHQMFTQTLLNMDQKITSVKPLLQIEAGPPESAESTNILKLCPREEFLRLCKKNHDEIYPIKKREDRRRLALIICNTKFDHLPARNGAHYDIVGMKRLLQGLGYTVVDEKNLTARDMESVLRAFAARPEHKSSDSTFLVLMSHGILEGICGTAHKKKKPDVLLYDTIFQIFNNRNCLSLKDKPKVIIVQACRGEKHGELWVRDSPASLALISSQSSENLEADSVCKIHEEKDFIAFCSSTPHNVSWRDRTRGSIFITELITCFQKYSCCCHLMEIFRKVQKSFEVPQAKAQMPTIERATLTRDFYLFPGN
SMILES,outcome,AC50
CCCCCCCCc1ccc(O)cc1,inactive,
O=C1C2(Cl)C3(Cl)C4(Cl)C(Cl)(Cl)C5(Cl)C3(Cl)C1(Cl)C5(Cl)C24Cl (stereo not drawn),inactive,
CC(=O)[O][Hg][c]1ccccc1,,1.8 µM (active)
O=C(O)C(F)(F)C(F)(F)C(F)(F)C(F)(F)C(F)(F)C(F)(F)C(F)(F)C(F)(F)C(F)(F)C(F)(F)F,,3.6 µM (active)
Nc1cccc2ccccc12,,45.2 µM (active)
O=[N+]([O-])c1ccc2c3c(cccc13)CC2,,25 µM (active)
Nc1ncc([N+](=O)[O-])s1,,9.06 µM (active)
Cn1sc(Cl)cc1=O,inactive,

# From PubChem BioAssay (EPA / NIEHS)
